# According to PubChem BioAssay (NCATS):
# Where “and” joins values, the source holds several entries; their conditions need not be identical. Identical values can stand only once. Unmarked numbers belong to inactive results. Calls of active or inactive are those of the source. Unless noted, calls come from the whole dose curve. Numbered stars: 1 amine (or outer) side, 2 acyl side, 3 side chain; on linkers, the order of the positions; unused ones are H or OH. Bridge positions count the residues as written; N and C are the ends. Square brackets hold non-standard residues; d marks the D form. Peptide text beside a SMILES is read from it. I, II: the chains in the order shown. Actinocin(9to1) = Cc1c2oc3c(C)ccc(C(=O)[*:1])c3nc-2c(C(=O)[*:2])c(N)c1=O; NMeV = CN[C@H](C(=O)O)C(C)C; Sar = CNCC(=O)O
# Biological target: Ubiquitin carboxyl-terminal hydrolase 1 (Homo sapiens) (UniProt O94782)
# Experiment: Inhibitors of USP1/UAF1: Pilot qHTS (AID 504865; active = well fitted inhibition curve with a large enough effect; inconclusive = small, poorly fitted or top-dose-only effect;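 note: rhodamine fluorescence freed from ubiquitin-rhodamine substrate followed over time; top concentration of the series differs between compounds; % is set by controls: 0 for no effect and ±100 for the full control effect; nearly all actives have a fitted effect of over 35% in size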)
# Details: purified USP1/UAF1, Ub-rhodamine cleavage fluorescence; series mostly up to 114 µM; activity change, negative = inhibition: at the top concentration
# How it was run: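 1nM USP1/UAF1 + cpd, 15 min RT; start w/ Ub-Rho 150nM final; kinetic FL 480/540 nm, 6 reads q60 s. Buffer 50mM HEPES pH 7.8, 0.5mM EDTA, 1mM TCEP, 0.01% Tween-20, 0.1 mg/ml BSA.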
# Ubiquitin carboxyl-terminal hydrolase 1 (Homo sapiens), sequence (O94782 whole entry, looked up): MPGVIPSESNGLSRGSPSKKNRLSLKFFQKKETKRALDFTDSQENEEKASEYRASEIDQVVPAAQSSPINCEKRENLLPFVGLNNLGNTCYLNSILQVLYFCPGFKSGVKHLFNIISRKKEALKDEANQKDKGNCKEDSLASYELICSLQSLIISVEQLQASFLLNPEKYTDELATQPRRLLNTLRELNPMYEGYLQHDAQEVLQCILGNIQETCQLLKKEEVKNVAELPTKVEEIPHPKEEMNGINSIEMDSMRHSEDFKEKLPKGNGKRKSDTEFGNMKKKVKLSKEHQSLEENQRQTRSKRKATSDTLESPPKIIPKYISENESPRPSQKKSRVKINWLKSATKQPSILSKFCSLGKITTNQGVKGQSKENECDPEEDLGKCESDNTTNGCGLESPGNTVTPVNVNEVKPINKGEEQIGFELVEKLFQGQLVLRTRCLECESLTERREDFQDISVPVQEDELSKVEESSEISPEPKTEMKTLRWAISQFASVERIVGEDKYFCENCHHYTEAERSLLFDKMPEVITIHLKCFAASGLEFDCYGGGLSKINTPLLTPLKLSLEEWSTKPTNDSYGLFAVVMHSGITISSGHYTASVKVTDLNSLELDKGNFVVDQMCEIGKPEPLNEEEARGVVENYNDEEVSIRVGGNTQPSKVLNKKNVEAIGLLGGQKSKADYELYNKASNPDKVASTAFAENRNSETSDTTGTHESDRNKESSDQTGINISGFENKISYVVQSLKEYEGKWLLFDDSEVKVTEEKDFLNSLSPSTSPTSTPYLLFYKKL
row,Compound,"activity change, negative = inhibition [%]"
1,Cc1ncc(CSSCc2cnc(C)c(O)c2CO)c(CO)c1O,-12.8
2,CCCC(=O)Nc1ccc(OCC(O)CNC(C)C)c(C(C)=O)c1 (stereo unspecified),-10.3
3,CCOC(=O)c1cccc(N)c1,-1.64

# Biological target: Estrogen receptor (Homo sapiens) (UniProt P03372)
# Experiment: qHTS assay for small molecule antagonists of estrogen receptor alpha signaling (AID 588513; active = well fitted curve in the direction sought with a large enough effect in the signal ratio, with a control signal flat, not every such curve was filed as active; inconclusive = small, poorly fitted or top-dose-only effect, or effect the other way, or a change in a side signal; inactive = no such curve, though single readings can be large or run the other way; the % refers to the signal ratio; note: potency is the fitted concentration of half-maximal effect; for activity, negative = inhibition: % is set by controls: 0 for no effect and ±100 for the full control effect)
# Details: ER-alpha-UAS-bla HEK293, beta-lactamase ratio, antagonist mode; series mostly up to 76.9 µM; activity, negative = inhibition: at the top concentration
# How it was run: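 Beta-lactamase reporter, antagonist mode, HEK 293 GripTite cells; 0.5nM E2 stimulus, 18 h, 37 C; CCF4 dye 2 h RT; fluorescence. IC50 and efficacy from Hill fits, normalized to E2 and DMSO.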
# Estrogen receptor (Homo sapiens), sequence (P03372 whole entry, looked up): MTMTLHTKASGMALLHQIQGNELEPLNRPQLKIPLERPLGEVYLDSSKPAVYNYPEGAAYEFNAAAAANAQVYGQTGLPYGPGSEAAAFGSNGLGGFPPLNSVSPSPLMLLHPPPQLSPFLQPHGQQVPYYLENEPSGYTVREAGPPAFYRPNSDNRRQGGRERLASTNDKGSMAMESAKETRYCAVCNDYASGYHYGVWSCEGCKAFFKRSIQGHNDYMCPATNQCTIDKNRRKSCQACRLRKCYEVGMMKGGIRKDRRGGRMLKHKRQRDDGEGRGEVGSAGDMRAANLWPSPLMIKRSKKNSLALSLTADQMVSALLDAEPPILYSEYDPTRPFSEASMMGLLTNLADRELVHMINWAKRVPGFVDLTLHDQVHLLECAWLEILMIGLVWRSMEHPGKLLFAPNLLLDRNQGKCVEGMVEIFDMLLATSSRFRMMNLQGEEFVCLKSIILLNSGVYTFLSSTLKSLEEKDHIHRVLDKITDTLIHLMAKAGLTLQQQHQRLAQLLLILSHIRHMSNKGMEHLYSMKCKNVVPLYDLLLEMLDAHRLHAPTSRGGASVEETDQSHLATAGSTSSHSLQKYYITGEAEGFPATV
Compound,"activity, negative = inhibition [%]",Potency
Nc1ccc(C(=O)O)cc1,-4.21,
O=c1ccc2ccccc2o1,,inactive
"Cc1c2oc3c(C)ccc(C(=O)N[C@@H]4C(=O)N[C@H](C(C)C)C(=O)N5CCC[C@H]5C(=O)N(C)CC(=O)N(C)[C@@H](C(C)C)C(=O)O[C@@H]4C)c3nc-2c(C(=O)N[C@@H]2C(=O)N[C@H](C(C)C)C(=O)N3CCC[C@H]3C(=O)N(C)CC(=O)N(C)[C@@H](C(C)C)C(=O)O[C@@H]2C)c(N)c1=O (I: T[dV]P[Sar][NMeV] / II: T[dV]P[Sar][NMeV]; ester I:1-I:C, II:1-II:C; linker I:N-II:N via Actinocin(9to1))",,35.5 nM [inconclusive] (active) and 35.5 nM [inhibitor] (active)
C=C(CC)C(=O)c1ccc(OCC(=O)O)c(Cl)c1Cl,-6.51,
Oc1c(Cl)cc(Cl)cc1Sc1cc(Cl)cc(Cl)c1O,,39.8 µM [inconclusive] (active)
Cc1cc(=O)n(-c2ccccc2)n1C,-16.1,
O=C(O)CCCCC(=O)O,-21.4,
C=CCc1ccc(O)c(OC)c1,-19,
CC(O)C(=O)O (stereo unspecified),5.41,
COc1cccc2c1C(=O)c1c(O)c3c(c(O)c1C2=O)C[C@@](O)(C(=O)CO)C[C@@H]3O[C@H]1C[C@H](N)[C@H](O)[C@H](C)O1,,5.01 µM [inconclusive] (active) and 7.94 µM [inhibitor] (active)
CC(C)(C)CC(C)(C)c1ccc(OCCOCC[N+](C)(C)Cc2ccccc2)cc1,,44.7 µM [inconclusive] (active)
CC(=O)O[C@]1(C(C)=O)CC[C@H]2[C@@H]3C[C@H](C)C4=CC(=O)CC[C@]4(C)[C@H]3CC[C@@]21C,3.95,

# Biological target: Estrogen receptor (Homo sapiens) (UniProt P03372)
# Experiment: qHTS assay for small molecule agonists of estrogen receptor alpha signaling (AID 588514);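 note: 0% = vehicle only and 100% = reference agonist; nearly all actives have a fitted effect of over 70% in size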
# Details: ER-alpha-UAS-bla HEK293, beta-lactamase ratio, 18 h, percent of full estradiol response, vehicle zero; series mostly up to 76.8 µM; activation: at the top concentration
# How it was run: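 Fluorescence from CCF4 cleavage reports ER-alpha-driven beta-lactamase expression in HEK 293 cells treated 18 hrs at 37 C. Data normalized to 17-beta-estradiol (20 nM) and DMSO, fitted to Hill equation.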
row,Compound,activation [%]
1,Nc1ccc(C(=O)O)cc1,0.701
2,O=c1ccc2ccccc2o1,-6.22
3,"Cc1c2oc3c(C)ccc(C(=O)N[C@@H]4C(=O)N[C@H](C(C)C)C(=O)N5CCC[C@H]5C(=O)N(C)CC(=O)N(C)[C@@H](C(C)C)C(=O)O[C@@H]4C)c3nc-2c(C(=O)N[C@@H]2C(=O)N[C@H](C(C)C)C(=O)N3CCC[C@H]3C(=O)N(C)CC(=O)N(C)[C@@H](C(C)C)C(=O)O[C@@H]2C)c(N)c1=O (I: T[dV]P[Sar][NMeV] / II: T[dV]P[Sar][NMeV]; ester I:1-I:C, II:1-II:C; linker I:N-II:N via Actinocin(9to1))",-5.23
4,C=C(CC)C(=O)c1ccc(OCC(=O)O)c(Cl)c1Cl,-1.34
5,CN(C)/N=N/c1nc[nH]c1C(N)=O,-5.88
6,Oc1c(Cl)cc(Cl)cc1Sc1cc(Cl)cc(Cl)c1O,-4.05
7,Cc1cc(=O)n(-c2ccccc2)n1C,-4.66
8,O=C(O)CCCCC(=O)O,-9.63
9,C=CCc1ccc(O)c(OC)c1,-2.2
10,CC(O)C(=O)O (stereo unspecified),2.29
11,COc1cccc2c1C(=O)c1c(O)c3c(c(O)c1C2=O)C[C@@](O)(C(=O)CO)C[C@@H]3O[C@H]1C[C@H](N)[C@H](O)[C@H](C)O1,-7.28
12,COC1=CC(=O)C[C@@H](C)[C@]12Oc1c(Cl)c(OC)cc(OC)c1C2=O,-6.71
13,CC(C)(C)CC(C)(C)c1ccc(OCCOCC[N+](C)(C)Cc2ccccc2)cc1,-16.4
14,C[C@H]1C[C@H]2[C@@H]3CCC4=CC(=O)C=C[C@]4(C)[C@@]3(Cl)[C@@H](O)C[C@]2(C)[C@@]1(O)C(=O)CO,-4.3
15,CC(=O)O[C@]1(C(C)=O)CC[C@H]2[C@@H]3C[C@H](C)C4=CC(=O)CC[C@]4(C)[C@H]3CC[C@@]21C,-4.81

# Biological target: Androgen receptor (Homo sapiens) (UniProt P10275)
# Experiment: qHTS assay for small molecule agonists of androgen receptor signaling (AID 588515; active = well fitted curve in the direction sought with a large enough effect in the signal ratio, with a control signal flat; inconclusive = small, poorly fitted or top-dose-only effect, or effect the other way, or a change in a side signal; inactive = no such curve, though single readings can be large or run the other way; the % refers to the signal ratio; note: % is set by controls: 0 for no effect and ±100 for the full control effect)
# Details: AR-UAS-bla HEK293, beta-lactamase ratio, agonist 16 h; active compounds read high
# How it was run: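 Stimulation of an AR-responsive β-lactamase reporter in GripTite HEK293 cells was measured after 16 h compound exposure at 37 °C, via CCF4 fluorescence after 2 h RT. EC50 from Hill fits, normalized to R1881 at 30 nM.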
# Androgen receptor (Homo sapiens), sequence (P10275 whole entry, looked up): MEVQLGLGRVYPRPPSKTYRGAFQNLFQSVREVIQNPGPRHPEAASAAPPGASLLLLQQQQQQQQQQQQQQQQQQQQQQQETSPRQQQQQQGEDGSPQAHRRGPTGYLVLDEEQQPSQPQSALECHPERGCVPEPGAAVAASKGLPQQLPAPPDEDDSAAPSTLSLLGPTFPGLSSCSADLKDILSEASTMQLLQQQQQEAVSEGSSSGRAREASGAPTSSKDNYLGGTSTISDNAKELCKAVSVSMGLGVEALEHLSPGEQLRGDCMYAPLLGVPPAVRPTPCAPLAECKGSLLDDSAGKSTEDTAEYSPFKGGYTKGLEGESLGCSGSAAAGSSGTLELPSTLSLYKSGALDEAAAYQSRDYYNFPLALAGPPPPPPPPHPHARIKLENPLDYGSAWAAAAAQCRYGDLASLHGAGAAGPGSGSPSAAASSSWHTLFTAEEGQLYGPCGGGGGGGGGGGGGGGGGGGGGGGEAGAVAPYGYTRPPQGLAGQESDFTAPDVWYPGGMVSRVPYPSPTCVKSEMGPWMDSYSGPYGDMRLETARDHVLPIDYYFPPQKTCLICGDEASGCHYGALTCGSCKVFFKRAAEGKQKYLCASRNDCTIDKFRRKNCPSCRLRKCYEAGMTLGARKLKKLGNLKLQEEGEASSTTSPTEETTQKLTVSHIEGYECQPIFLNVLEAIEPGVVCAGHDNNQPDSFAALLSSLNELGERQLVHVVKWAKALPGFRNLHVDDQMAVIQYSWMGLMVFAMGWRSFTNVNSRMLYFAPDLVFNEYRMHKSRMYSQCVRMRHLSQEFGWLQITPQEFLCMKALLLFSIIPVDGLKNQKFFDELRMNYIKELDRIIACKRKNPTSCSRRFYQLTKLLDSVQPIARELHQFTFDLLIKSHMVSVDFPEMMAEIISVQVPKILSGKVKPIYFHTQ
row,Compound,activation [%]
1,O=C1OC(c2ccc(O)cc2)(c2ccc(O)cc2)c2ccccc21,-5.75
2,Cc1cc(=O)n(-c2ccccc2)n1C,-8.07
3,CCCCCCc1ccc(O)cc1O,-17.1

# Biological target: Bile acid receptor (Homo sapiens) (UniProt Q96RI1)
# Experiment: qHTS assay for small molecule antagonists of farnesoid X receptor signaling (AID 588526); note: potency is the fitted concentration of half-maximal effect; for activity change, negative = inhibition: % is set by controls: 0 for no effect and ±100 for the full control effect
# Details: HEK293T FXR-UAS-bla, beta-lactamase ratio, antagonist mode; series mostly up to 76.7 µM; activity change, negative = inhibition: at the top concentration
# How it was run: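 Concentration-response titrations were fitted to the Hill equation for half-maximal inhibition and maximal response, with data normalised to 50 uM chenodeoxycholic acid and DMSO control wells. Cells: FXR-UAS-bla HEK293T, dialyzed FBS.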
# Bile acid receptor (Homo sapiens), sequence (Q96RI1 whole entry, looked up): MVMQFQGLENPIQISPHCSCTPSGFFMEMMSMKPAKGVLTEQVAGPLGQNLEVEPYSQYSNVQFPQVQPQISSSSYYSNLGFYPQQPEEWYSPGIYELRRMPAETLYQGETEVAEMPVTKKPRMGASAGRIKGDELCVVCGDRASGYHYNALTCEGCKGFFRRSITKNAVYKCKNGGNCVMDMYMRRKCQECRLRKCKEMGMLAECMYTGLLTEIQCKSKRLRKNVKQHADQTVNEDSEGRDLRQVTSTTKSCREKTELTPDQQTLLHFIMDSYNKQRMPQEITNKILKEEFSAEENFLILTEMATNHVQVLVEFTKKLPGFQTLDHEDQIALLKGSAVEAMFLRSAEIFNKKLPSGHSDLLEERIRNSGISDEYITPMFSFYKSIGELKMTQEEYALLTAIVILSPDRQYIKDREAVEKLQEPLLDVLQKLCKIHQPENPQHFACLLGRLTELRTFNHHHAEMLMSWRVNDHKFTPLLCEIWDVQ
Compound,"activity change, negative = inhibition [%]",Potency
Nc1ccc(C(=O)O)cc1,3.7,
O=c1ccc2ccccc2o1,,inactive
CN(C)/N=N/c1nc[nH]c1C(N)=O,-20.6,
Cc1cc(=O)n(-c2ccccc2)n1C,-0.94,
O=C(O)CCCCC(=O)O,-2.47,
CC(O)C(=O)O (stereo unspecified),2.09,
CC/C(=C(/CC)c1ccc(O)cc1)c1ccc(O)cc1,,44.7 µM (active) and 39.8 µM (active)
CN(C)C(=S)SC(=S)N(C)C,-3.17,
